Results on five compounds are retold here after PubChem BioAssay.

Assay [1] is described as follows: polyglutamine-triggered caspase-3 activation inhibitors, cell-based (AID 1583). Particulars: polyglutamine-induced caspase-3 activation, cell assay; stronger effect = higher value;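 tested at 10 µM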.
Assay [2] is described as follows: suppressors of polyQ aggregation in yeast, 75Q-TubU reporter (AID 1593). The note with it: Yeast 75Q polyglutamine aggregation reporter.
Assay [3] is described as follows: rescue of polyQ-huntingtin neuronal dysfunction in worms, whole organism, C. elegans mechanosensory neurons, N-terminal huntingtin (AID 1599). Particulars: touch response, stronger effect = higher value.
Assay [4] is described as follows: inhibitors of mitochondrial cytochrome c release, biochemical, purified mitochondria (AID 1603).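 Also: mouse liver mitochondria challenged with calcium chloride; signal normalized to the plate average as 100%.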 Particulars: stronger effect = lower value.
Assay [5] in a line: inhibitors of polyQ protein aggregation (AID 1604). The note with it: polyglutamine-induced protein aggregation inhibition assay; stronger effect = higher value; tested at 2.5 µM.
Assay [6] is described as follows: enhancers of glutamate uptake in motor neurons, MN-1 cell line (AID 1612).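 Also: tested at 1 µM final; 0% = mean of DMSO vehicle wells on each plate; positive means more glutamate uptake than control and negative means less.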 The note with it: MN-1 motor neuron cells, stronger effect = higher value.
Assay [7] in a line: suppressors of polyglutamine aggregation in yeast, 75Q-TubH (AID 1616). The note with it: S. cerevisiae 75Q-TubH polyglutamine aggregation suppression; stronger effect = higher value.
Assay [8] is described as follows: hESC survival regulators, cell-based (AID 493140; call rule not given here;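 also: cells exposed to compounds for four days before counting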). The note with it: human embryonic stem cell survival screen; stronger effect = higher value.
Assay [9] has as its target 6-phosphogluconate dehydrogenase, decarboxylating (Homo sapiens) (UniProt P52209). Briefly: 6PGD enzyme inhibitors, primary screen, biochemical, human, recombinant enzyme, NADPH absorbance (AID 1159550;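 active = at least 20% inhibition of 6-phosphogluconate dehydrogenase activity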). Particulars: recombinant 6PGD, NADPH absorbance 341 nm; at 10 µM; stronger effect = higher value.
A short description of assay [10]: differential killing of epithelial or mesenchymal cells, primary screen, imaging, PC-3E GFP, TEM4-18 mCherry, co-culture (AID 1345086;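 active = compounds killing one labelled cell type while sparing the other, by normalised counts and ratio limits, not self-fluorescent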;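 as to all read-outs here: cells exposed to compound for 72 h before imaging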;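 as to red/green cell ratio (normalised): normalised mesenchymal count divided by normalised epithelial count so high means epithelial killing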). The note with it: imaging cell counts, at 1 µM; for red/green cell ratio (normalised): actives lie on both sides, counts scaled to control wells, 1 = unselective.
The nature of assay [11]: sensitizers of A549 cells to miR-34 induction, primary screen, imaging, A549 dox-inducible miR-34, nuclei and caspase counts (AID 1347080;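 active = compounds whose cell count with miR-34 switched on is under 0.7 times the count with it off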). Particulars: A549 miR-34 inducible, Hoechst nuclei count, 48 h.
Assay [12] can be described thus: survival rescue of mitochondrial mutant cells in low glucose, primary screen, MELAS cybrids, Rieske KO mouse fibroblasts, CellTiter-Glo (AID 1508586).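 Also: z relative to plate mean and SD of compound and empty wells.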 Background: ATP-based viability assays read luminescence as a measure of living cells.
The target of assay [13] is NAD(+) hydrolase SARM1 (Homo sapiens) (UniProt Q6SZW1). Briefly: SARM1 TIR NADase inhibitors, cell lysate, NAD-Glo luminescence (AID 1508614;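 active = compound whose remaining NAD level is above about 45 nM, limit read from the data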;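 also: higher remaining NAD means stronger inhibition of SARM1 NADase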). The note with it: SAM-TIR HEK293T lysate NADase, at 1 µM, stronger effect = higher value.
Assay [14] deals with Mitogen-activated protein kinase 7 (Homo sapiens) (UniProt Q13164). As to the kind of experiment: ERK5 transactivation activators in reporter cells, primary screen, cell-based, HTS (AID 1508626;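 active = luciferase signal above three times the same-plate solvent-only control wells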;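 also: luciferase driven by Gal4-ERK5 fusion binding five Gal4 sites before minimal TATA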). Particulars: HeLa Gal4-ERK5 transactivation, 18 h, at 5 µM, stronger effect = higher value.
Assay [15] is described as follows: viability rescue of complex I mutant cybrids, primary screen, cell-based, galactose medium, ATP luminescence (AID 1645843;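 active = z-score of at least 1.8 in each of two replicates, scored against plate mean and spread of sample wells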;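 also: positive z means more ATP and so rescue of galactose-driven cybrid death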). The note with it: complex I mutant cybrid cells, 72 h, stronger effect = higher value.
A short description of assay [16]: liver-stage malaria parasite growth inhibition, primary screen, cell-based, HepG2, luciferase luminescence, HepG2 viability (AID 624349; in the data active = parasite load remaining mostly below about 12%, no sharp cut-off; inactive = mostly above about 10%;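 also: 100% = mean of DMSO negative control wells on the same plate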). The note with it: P. berghei liver stage in HepG2, luciferase luminescence, concentration not given here; parasite load remaining: stronger effect = lower value; viability: measured here: HepG2 viability without parasites.
A short description of assay [17]: SU-DIPG-VI glioma cell viability, MIPE4.0 library, CellTiter-Glo luminescence, qHTS (AID 1347066; cut-off not given, nearly all actives have AC50 up to about 30 µM;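 also: cells exposed to compound for 48 hours before readout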). The note with it: CellTiter-Glo ATP luminescence.
Where [18] appears, read: measured here: epithelial PC-3E GFP cell survival.
[19] abbreviates: measured here: mesenchymal TEM4-18 mCherry cell survival.
The mark [20] stands for this setting: stronger effect = lower value, cell number ratio, induced over uninduced.
Where [21] appears, read: measured here: relative caspase fold change +Dox/-Dox.
[22] abbreviates: measured here: total cells with miR-34 induction, stronger effect = lower value.
Setting [23] is: measured here: total cells without miR-34 induction.
The mark [24] stands for this setting: MELAS cybrid survival, CellTiter-Glo 48 h, stronger effect = higher value.
Where [25] appears, read: Rieske KO mouse fibroblast survival, CellTiter-Glo 72 h.

Where “and” joins values, the source holds several entries; their conditions need not be identical. Equal values may be shown once. Records with an inconclusive call do not appear. For some of these results: Entries with a potency or affinity are not part of this list. Calls of active or inactive are those of the source.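 The calls were made as follows, unless noted: active = mean z-score across replicates of 1.96 or higher in either the MELAS or the Rieske mutant cell line; inactive = the rest.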

Sequence of Mitogen-activated protein kinase 7 (Homo sapiens) (Q13164 whole entry, looked up, the tested form may be a part): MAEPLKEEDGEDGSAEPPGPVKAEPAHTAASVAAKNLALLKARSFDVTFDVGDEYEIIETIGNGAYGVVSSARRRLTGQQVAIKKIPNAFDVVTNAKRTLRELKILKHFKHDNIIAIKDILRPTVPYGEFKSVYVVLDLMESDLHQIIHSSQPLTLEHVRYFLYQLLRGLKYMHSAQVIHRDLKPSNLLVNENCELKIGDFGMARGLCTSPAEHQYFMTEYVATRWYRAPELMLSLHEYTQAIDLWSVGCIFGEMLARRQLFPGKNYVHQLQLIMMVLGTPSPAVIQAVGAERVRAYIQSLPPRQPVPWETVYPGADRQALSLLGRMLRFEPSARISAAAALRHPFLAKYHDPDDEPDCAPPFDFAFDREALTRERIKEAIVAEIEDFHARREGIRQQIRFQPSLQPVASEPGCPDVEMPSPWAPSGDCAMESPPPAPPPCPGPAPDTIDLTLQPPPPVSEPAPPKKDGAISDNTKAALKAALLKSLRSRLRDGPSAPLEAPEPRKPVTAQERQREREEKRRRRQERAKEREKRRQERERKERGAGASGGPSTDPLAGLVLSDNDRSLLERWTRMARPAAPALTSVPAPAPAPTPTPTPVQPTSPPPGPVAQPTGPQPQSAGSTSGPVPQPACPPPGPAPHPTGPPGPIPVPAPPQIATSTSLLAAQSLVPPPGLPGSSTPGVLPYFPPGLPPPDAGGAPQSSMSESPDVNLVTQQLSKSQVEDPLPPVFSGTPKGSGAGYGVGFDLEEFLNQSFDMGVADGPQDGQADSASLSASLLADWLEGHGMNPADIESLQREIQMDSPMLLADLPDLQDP
Sequence of 6-phosphogluconate dehydrogenase, decarboxylating (Homo sapiens) (P52209 whole entry, looked up): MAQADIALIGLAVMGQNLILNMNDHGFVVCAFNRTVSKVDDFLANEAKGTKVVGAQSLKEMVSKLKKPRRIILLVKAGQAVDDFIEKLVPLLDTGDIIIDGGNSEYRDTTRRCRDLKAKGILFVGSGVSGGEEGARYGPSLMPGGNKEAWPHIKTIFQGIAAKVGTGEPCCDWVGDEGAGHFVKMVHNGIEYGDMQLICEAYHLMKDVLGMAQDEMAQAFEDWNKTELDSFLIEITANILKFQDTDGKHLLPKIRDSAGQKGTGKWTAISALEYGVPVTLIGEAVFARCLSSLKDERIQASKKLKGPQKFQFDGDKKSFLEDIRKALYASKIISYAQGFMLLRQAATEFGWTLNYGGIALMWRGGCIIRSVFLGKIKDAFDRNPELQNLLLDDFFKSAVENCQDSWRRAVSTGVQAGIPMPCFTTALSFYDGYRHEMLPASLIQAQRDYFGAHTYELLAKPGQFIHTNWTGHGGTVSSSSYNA
Sequence of NAD(+) hydrolase SARM1 (Homo sapiens) (Q6SZW1 whole entry, looked up, the tested form may be a part): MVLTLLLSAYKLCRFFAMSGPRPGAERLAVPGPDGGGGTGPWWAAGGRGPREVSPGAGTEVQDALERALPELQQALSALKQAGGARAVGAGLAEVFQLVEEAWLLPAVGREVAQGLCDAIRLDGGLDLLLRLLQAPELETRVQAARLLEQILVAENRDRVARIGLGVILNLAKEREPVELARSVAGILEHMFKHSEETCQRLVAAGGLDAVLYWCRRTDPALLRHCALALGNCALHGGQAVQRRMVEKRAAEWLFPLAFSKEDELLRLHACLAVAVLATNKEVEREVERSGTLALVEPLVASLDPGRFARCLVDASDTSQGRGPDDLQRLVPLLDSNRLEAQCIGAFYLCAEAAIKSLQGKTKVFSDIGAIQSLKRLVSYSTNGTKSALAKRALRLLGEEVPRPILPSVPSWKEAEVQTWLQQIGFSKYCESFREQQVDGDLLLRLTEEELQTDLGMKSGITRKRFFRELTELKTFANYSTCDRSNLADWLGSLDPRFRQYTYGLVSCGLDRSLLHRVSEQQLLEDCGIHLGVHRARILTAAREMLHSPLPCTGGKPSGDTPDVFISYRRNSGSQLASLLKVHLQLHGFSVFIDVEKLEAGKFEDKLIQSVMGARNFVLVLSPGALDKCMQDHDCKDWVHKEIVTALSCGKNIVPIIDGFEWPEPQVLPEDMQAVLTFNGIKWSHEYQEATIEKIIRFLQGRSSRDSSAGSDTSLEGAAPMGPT

The inhibition is the drop in the measured response relative to a control, in per cent. For `CN(C)CCN(Cc1cccs1)c1ccccn1`, the inhibition is 23.7% in assay [1] and 15.9% (inactive) in assay [9]. Further, the score in [2] turned out to be 1.21. In addition, the rescue above control in assay [3] is -13.2. For the same compound, the cytochrome c release ratio in assay [4] worked out at 0.66. The inhibition of aggregation in assay [5] worked out at 81.4%. Further, the glutamate uptake change in assay [6] is -6.5%. Further, the aggregation suppression score in assay [7] is 1.19. For the same compound, the survival in [8] was 13.8 (inactive). Besides, the red/green cell ratio (normalised) in assay [10] was 1.12 (inactive). The values for the normalised cell number in assay [10] (setting [18]) and in [10] (setting [19]) were 1.1 and 1.22, respectively. The fold change in [11] (setting [20]) is 1.16 (inactive) and 0.855 (inactive) and 0.861 (inactive); in [11] (setting [21]), 0.908 and 1.23 and 2.97. For the same compound, the cell count is 11200 and 8440 and 11600 in assay [11] (setting [22]); 9630 and 9870 and 13500 in assay [11] (setting [23]). Moreover, the z-score was 0.365 (inactive) in assay [12] (setting [24]), -0.164 in [12] (setting [25]) and 0.215 (inactive) in assay [15]. For the same compound, the remaining NAD in assay [13] was 10 nM (inactive). In assay [14], the luciferase signal is 36 AU (inactive).

What is called viability is a per cent measure of how many cells are alive, often set against a control. `CCC(c1ccc(O)cc1)C(CC)c1ccc(O)cc1` (stereo unspecified): the figures for the inhibition in assay [1] and in [9] were 87.7% and -4.21% (inactive), respectively. Besides, in assay [2], the score is -0.18. In addition, the rescue above control in [3] was 0. In assay [4], the cytochrome c release ratio stood at 0.95. The inhibition of aggregation in [5] was 62%. For the same compound, the glutamate uptake change in assay [6] is -7.89%. Moreover, the aggregation suppression score in assay [7] is -0.0418. In assay [8], the survival is 2.75 (inactive). For the same compound, the parasite load remaining in assay [16] is 53.4% (inactive) and 65.7% (inactive). For the same compound, the viability in assay [16] was 91.5% and 76.1%. Also, the red/green cell ratio (normalised) in [10] is 0.99 (inactive). For the same compound, the results for the normalised cell number in assay [10] (setting [18]) and in [10] (setting [19]) were 1.08 and 1.07, respectively. Also, the fold change in assay [11] (setting [20]) is 0.875 (inactive) and 0.921 (inactive); in [11] (setting [21]), 1.39 and 0.838. Also, the cell count is 8210 and 9640 in [11] (setting [22]); 9390 and 10500 in assay [11] (setting [23]). Further, the z-score in assay [12] (setting [24]) is -0.359 (inactive) and -2.3 (inactive); in [12] (setting [25]), 0.432 and -0.759. Further, the luciferase signal in assay [14] is 40 AU (inactive).

A word on the AC50: it is the concentration giving half of the maximal activity seen. Turning to `COc1ccc(-c2cc(=O)c3c(O)cc(O)cc3o2)cc1O`, the inhibition in assay [9] was 11.1% (inactive). Further, the red/green cell ratio (normalised) in assay [10] is 0.91 (inactive). Besides, the normalised cell number in assay [10] (setting [18]) is 1.34; in assay [10] (setting [19]), 1.22. Moreover, the AC50 in assay [17] was 10.5 µM (active). In addition, the fold change in assay [11] (setting [20]) was 0.906 (inactive); in assay [11] (setting [21]) it was 0.637. In addition, the cell count turned out to be 8940 in [11] (setting [22]) and 9870 in assay [11] (setting [23]). The z-score in [12] (setting [24]) is -0.264 (inactive); in assay [12] (setting [25]) it was 0.709.

With `COc1cc2c(cc1OC)[C@@H]1C(=O)c3ccc4c(c3O[C@@H]1CO2)C=CC(C)(C)O4`, in assay [9], the inhibition was -0.416% (inactive). Besides, the red/green cell ratio (normalised) in assay [10] was 0.71 (inactive). In addition, the normalised cell number in assay [10] (setting [18]) stood at 0.9; in assay [10] (setting [19]) it was 0.64. The luciferase signal in [14] was 44 AU (inactive).

As for `Nc1ccc(S(=O)(=O)Nc2ncccn2)cc1`, the results for the inhibition in assay [1] and in [9] were -24.3% and 5.23% (inactive), respectively. Moreover, the score in [2] is 0.99. In addition, the rescue above control in [3] is -2.17. Also, in assay [4], the cytochrome c release ratio is 1.47. In assay [5], this compound registered an inhibition of aggregation of 53.9%. In addition, the glutamate uptake change in [6] was -2.67%. Further, the aggregation suppression score in assay [7] was found to be 0.995. For the same compound, the survival in [8] was 31.2 (inactive). The red/green cell ratio (normalised) in assay [10] is 1.41 (inactive). Also, the normalised cell number is 0.84 in assay [10] (setting [18]) and 1.19 in assay [10] (setting [19]). Besides, the compound was called inactive in [17]. For the same compound, the z-score in [12] (setting [24]) was -0.222 (inactive) and 0.26 (inactive) and -0.566 (inactive); in assay [12] (setting [25]), 0.689 and 0.071 and -1.27; in assay [15], -0.065 (inactive). Further, the remaining NAD in assay [13] was 10 nM (inactive). In addition, in [14], the luciferase signal is 40 AU (inactive).
